Measured values: PubChem BioAssay AID686979 (National Center for Advancing Translational Sciences (NCATS), 2013)
Where “and” joins values, the source holds several entries; their conditions need not be identical. Identical values can stand only once. Screen size: about 420,000 compounds; about 50,000 (12%) were called active. About 26% were inconclusive and are not listed. Calls follow the shape of the dose curve; as a rule, active = well fitted inhibition curve with a large enough effect; inconclusive = small, poorly fitted or top-dose-only effect; inactive = flat fitted curve, though single readings scatter. Shown is part of a subset that was picked to be rich in actives. A call without a number means that no potency is given here.

Assay: qHTS for Inhibitors of human tyrosyl-DNA phosphodiesterase 1 (TDP1): qHTS in cells in presence of CPT; also: nearly all actives have a fitted effect of over 55% in size
Settings: chicken DT40 Tdp1-/-;hTDP1 cells + 20 nM CPT, ATP luminescence, 48 h; series mostly up to 46.2 µM
In short: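 Cell growth measured by CellTiter-Glo luminescence after a minimum 48 h, 37 C compound exposure with 20 nM CPT in Tdp1-knockout DT40 cells stably expressing hTDP1, seeded 400/well; qHTS titration format.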
Potency is read from the fitted curve at half-maximal effect.

Compound | Potency
O=C(Nc1cccc(F)c1)[C@@H]1CCCN1 | inactive
CC(=O)Nc1ccc(NC(=O)COc2ccc(-c3ccccc3)cc2)cc1 | inactive
Cc1cc(F)ccc1S(=O)(=O)Nc1ccc(C(=O)N(C)Cc2ccco2)cc1 | inactive
CC1Oc2ccccc2N(Cc2cccnc2)C1=O (centres undefined) | inactive
O=C(CSc1nnc(-c2ccccn2)n1-c1ccccc1)Nc1ccc2c(c1)OCO2 | inactive
Cc1ccc(C(=O)Nc2ccc(NC(=O)c3cccs3)cc2)c(C)c1 | inactive
Cc1ccc(S(=O)(=O)N[C@@H](Cc2ccccc2)C(=O)N2CCC(C(=O)N[C@H](C(=O)O)C(C)O)CC2)cc1 (some centres undefined) | inactive
O=C(CSc1nc2ccc([N+](=O)[O-])cc2[nH]1)c1ccc(Cl)cc1 | inactive
C/C(Cc1ccccc1)=N\NC(=O)CNC(=O)c1cccc(Br)c1 | inactive
CCOC(=O)c1ccccc1NC(=O)COC(=O)CCC(=O)N1CCOCC1 | inactive
O=C(Nc1cc(Cl)cc(Cl)c1)c1ccc2c(c1)N(Cc1cccc(Cl)c1)C(=O)c1ccccc1S2=O (centres undefined) | 3.66 µM (active)
CCCCSc1nc2ccccc2[nH]1 | inactive
CCN1CCN(C(=O)CSc2ccc(C)cc2)CC1 | inactive
CCCCN(C)CCNC(=O)C1CCCN(S(=O)(=O)c2cccc3nsnc23)C1 (centres undefined) | inactive
CC(C)[C@H](NC(=O)N1CCn2c1nc1ccccc12)C(=O)NC1CC1 | inactive
O=C(Cn1cc(C(F)(F)F)ccc1=O)Nc1ccc2c(c1)OCCO2 | inactive
CCOC(=O)c1ccccc1OC(=O)Oc1ccccc1C(=O)OCC | inactive
CCCC(=O)N(CCN1CCOCC1)c1nc2ccc(OCC)cc2s1 | inactive
COc1ccc(C(=O)N/N=C(\C)CC(=O)Nc2ccc(Cl)cn2)cc1 | inactive
CC(C)=CCC/C(C)=C/CC/C(C)=C/CC/C(C)=C/CO | inactive
Cc1cccc(NC(=S)N2CCCC(c3nc4ccccc4[nH]3)C2)c1 (centres undefined) | inactive
Cc1nn(Cc2ccc(F)cc2)c(C)c1NC(=O)c1noc2c1CCc1ccccc1-2 | 25.9 µM (active) and 4.61 µM (active)

Compound | Potency
CCCCCn1c(CCCNC(=O)c2ccccc2OC)nc2ccccc21 | 20.6 µM (active)
COc1ccc(OC(C)C(=O)Nc2cccnc2)cc1 (centres undefined) | inactive
O=C(Nc1cc(-c2nc3ccccc3o2)ccc1Cl)c1cc([N+](=O)[O-])ccc1N1CCOCC1 | inactive
COc1ccccc1/C=C/CN1CCC(CO)(Cc2ccccc2)CC1 | inactive
COc1ccc(/C=C/C(=O)Nc2ccc(C34CC5CC(CC(O)(C5)C3)C4)cc2)cc1OC | 2.31 µM (active)
COCc1nnc(NC(=O)c2ccc3c(c2)OCO3)s1 | inactive
CC(=O)c1ccc(S(=O)(=O)N2CCC(Oc3ccc(-n4cnnn4)cc3)CC2)cc1 | inactive
O=C1NC(c2ccccc2)=NC1(Nc1ccccn1)C(F)(F)F (centres undefined) | inactive
CC(C)OC(=O)CN1CCN(c2ccc(Cl)cc2)CC1 | inactive
COc1cc2c(cc1OC)C(c1ccncc1)CC(=O)N2 (centres undefined) | inactive
Cc1ccc(Cl)cc1NC(=O)NC1COc2ccccc2C1 (centres undefined) | inactive
COc1cccc(C(=O)N2CCC(n3nccc3NC(=O)C3CCOC3)CC2)c1 (centres undefined) | inactive
Cc1ccccc1NC(=O)c1cc(S(=O)(=O)Nc2cccc(C(=O)O)c2)ccc1Cl | inactive
Cc1ccc(NC(=O)CN2CCc3ccccc3C2)cc1C | inactive
Cc1cc(C)n(CCC(=O)N2CCN(S(=O)(=O)c3ccc(C)c(C)c3)CC2)n1 | inactive
CC(=O)c1ccc(OCC(=O)N(C)C2CCS(=O)(=O)C2)cc1 (centres undefined) | inactive
CCOC(=O)CSc1nnc(-c2ccc([N+](=O)[O-])cc2)o1 | inactive
C[C@H]1CN([C@@H](C)CO)C(=O)Cc2cc(NS(C)(=O)=O)ccc2O[C@@H]1CN(C)CC1CC1 | inactive
CN(CCc1ccccc1)c1ccc([N+](=O)[O-])cn1 | inactive
CCOc1ccc(CC(=O)NC2CCN(Cc3ccccc3)CC2)cc1 | inactive
CC(NS(=O)(=O)c1ccc(Br)cc1)C(=O)NCC1CCCO1 (centres undefined) | inactive
COC(=O)c1ccc(C2CC(=O)Nc3cc(OC)c(OC)cc32)cc1 (centres undefined) | inactive

Compound | Potency
C=CCOc1ccc(Cl)cc1CNCCCN1CCOCC1 | inactive
COc1ccccc1C(c1nnnn1CC1CCCO1)N1CCN(c2ccccc2)CC1 (centres undefined) | inactive
CCC1(C(=O)c2ccccc2)C(c2cccc([N+](=O)[O-])c2)C1(C(=O)OC)C(=O)OC (centres undefined) | 23.1 µM (active)
Clc1ccc(CSc2nnc3c(n2)[nH]c2ccccc23)cc1 | inactive
CCCC/C(C)=N/NC(=O)NC1CCCCC1 | inactive
O=S(=O)(Cc1ccc(Cl)cc1Cl)c1ccc(Cl)cc1 | 0.82 µM (active)
COc1ccc(CNC(=O)CCn2cccc2)cc1 | inactive
Cc1cc(NC(=O)CSc2nc3ccccc3n2CC(C)C)no1 | inactive
CC(C)CN(C(=O)Cn1c(=O)cnc2ccccc21)C1CCS(=O)(=O)C1 (centres undefined) | inactive
COc1ccc(NC(=O)C2C3CCC(O3)C2C(=O)O)cc1OC (centres undefined) | inactive
CCOC(=O)c1ccc(-c2ccc(/C=C(\C#N)C(=O)Nc3ccc(C)cc3)o2)cc1 | 9.2 µM (active)
COc1ccc(C(=O)C2CCCN(S(=O)(=O)c3cccc(C)c3)C2)c(C)c1 (centres undefined) | 16.4 µM (active)
CC(OC(=O)/C=C/c1ccccc1)C(=O)NC1CCCCC1C (centres undefined) | inactive
COc1ccc(Cc2nc3ccc(C(=O)NCc4ccccc4C)cc3o2)cc1 | 20.6 µM (active)
O=C(Nc1cccc(C(F)(F)F)c1)c1cnccn1 | inactive
O=C1CC(c2ccccc2)C(=O)N1c1cccc(O)c1 (centres undefined) | inactive
CC(C)n1c(SCC(=O)Nc2ccccc2N2CCCCC2)nc2c1c(=O)n(C)c(=O)n2C | 29.1 µM (active)
CC1=C(C(=O)OCc2ccccc2)C(c2ccco2)n2ncnc2N1 (centres undefined) | 23.1 µM (active)
CC(C)Cn1cnc2c1c(=O)n(CC(=O)NN)c(=O)n2Cc1ccccc1 | inactive
CC1CCN(S(=O)(=O)c2ccc3[nH]c(=O)ccc3c2)CC1 | inactive
